Source: PubChem
Compounds with a hit are over-represented: about 1.4% of the library has one in this group of screens.
HTT cytoprotect – cytoprotection in Huntington HTT-Q103 PC12 cell model; Potency, µM (doses to about 56.4 µM), hits mostly activators; PC12 HTT-Q103 induced, cytoprotection, ATP luminescence, 40 h; 230,000 tested, 0.14% active; AID 1471; also: nearly all actives have a fitted effect of over 45% in size
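Stable PC12 Q103-GFP cells in serum-supplemented, phenol red-free DMEM; induction by tebufenozide at 100 nM final; compound dose series; cell viability quantified luminescently from ATP.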
HTT aggregate – reduces HttQ103-GFP aggregates in PC12 cells; Potency, µM (titrated, usually from 46.1 µM), usual class: inhibitors; 220,000 tested, 1.1% active; PC12 HttQ103-GFP aggregates, Acumen cytometry, 40 h; also: nearly all actives have a fitted effect of over 60% in size
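PC12 cells with ecdysone-inducible HTT exon1 Q103-GFP, induced by 100 nM tebufenozide, given compounds in a concentration series. GFP aggregates (1–25 um, 6 SD above background) counted in lysates by laser-scanning cytometry, 488 nm excitation.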
ERK EGF inh – blocks ERK signaling stimulated by EGF | Potency, µM (top dose mostly 11.5 µM), usual class: inhibitors | 130,000 tested, 0.41% active | HEK293-V1b, EGF-stimulated phospho-ERK AlphaScreen | AID 1454; also: nearly all actives have a fitted effect of over 55% in size
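EGF-stimulated (25 nM, 5 min) phospho-ERK in HEK293 cells stably expressing V1b, cells pretreated 30 min with compound at 37C. Homogeneous AlphaScreen read on lysates.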
Numbers stand for hits; . = inactive; ? = inconclusive; / = not tested or not shown; ! = a repeat was not active; [ ] = dose if it differs, or a comment. Calls follow the shape of the dose curve; as a rule, active = well fitted curve in the direction sought with a large enough effect; inconclusive = small, poorly fitted or top-dose-only effect, or another doubt; inactive = no such curve, though single readings can be large; an effect the other way counts as inactive or inconclusive.

SMILES | HTT cytoprotect | HTT aggregate | ERK EGF inh
COc1ccc(-c2cc(=O)oc3cc(OCC(C)=O)ccc23)cc1 | / | . | .
CCOC(=O)C1=C(C)NC(C)=C(C(=O)OCC)C1c1ccccc1C=CC(=O)OC(C)(C)C | . | ? | /
CS(=O)(=O)N1CCC2(CCN(C(=O)Nc3cccc(C#N)c3)CC2)CC1 | . | / | .
O=C(Nc1ccc(N2CCN(c3ncccc3C(F)(F)F)CC2)nc1)c1cccs1 | .[10 µM] | .[9.22 µM] | 14µM
O=C(COc1nnnc2ccccc12)N1CCCc2ccccc21 | .[10 µM] | 4.47µM | /
COCC(=O)N1CCC[C@@]2(CCN(C(=O)Nc3ccccc3)C2)C1 | . | / | .
CCCN(CCC)S(=O)(=O)c1ccc(C(=O)Nc2nnc(CSC)o2)cc1 | . | 11µM | /
Cc1cc(C(=O)N/N=C/c2cc(Br)cc(Br)c2OC(=O)c2cccc(F)c2)n[nH]1 | .[10 µM] | .[9.22 µM] | .
CCc1ccc2[nH]c(=O)c(C3C(C#N)=C(N)Oc4c3ccc3cccnc43)cc2c1 (configuration not stated) | . | ? | /
O=C(O)CCC(=O)Nc1nnc(C(F)(F)F)s1 | . | . | /
COc1ccc(-n2cc(C(=O)c3cc(Cl)ccc3O)cc(C#N)c2=O)cc1 | . | . | .
N=c1ccn(Cc2cccc(Cl)c2)cc1 | .[0.074 µM] | ? | /
COC(=O)C(C(=O)OC)C(Cc1cc(F)cc(F)c1F)NC=O (configuration not stated) | . | / | .
O=C1C(NS(=O)(=O)c2cccs2)=C(N2CCN(Cc3ccccc3)CC2)C(=O)c2ccccc21 | .[10 µM] | .[9.22 µM] | 16µM
Cc1noc(C)c1C(=O)N1CCC[C@@]2(CCN(C(=O)NC(C)C)C2)C1 | . | / | .
CN1CCN(C2=C(NS(=O)(=O)c3cccs3)C(=O)c3ccccc3C2=O)CC1 | .[10 µM] | .[9.22 µM] | .
Cc1ccc2c(c1)c(C)c(C)n2CC(O)CN1CCOCC1 (configuration not stated) | .[10 µM] | . | .
CC[N+](CC)(CC)CCOc1ccc(/C=C\c2ccccc2)cc1 | . | / | .
Cc1ccc(S(=O)(=O)NCc2ccc(C(=O)NCc3cccnc3)cc2)cc1 | / | . | .
NC(=O)[C@@H]1CCCNC1 | .[10 µM] | / | /
c1ccc(CCNc2ncnc3ccccc23)cc1 | . | 1.8µM | ?
CCOC(=O)CCN1C(=O)[C@H]2[C@H]3[C@H](O)[C@H](O)C/C(=N/NC(=O)OCc4ccc(OC)cc4)[C@@H]3CC[C@@H]2C1=O | .[10 µM] | / | /
O=C(Nc1ccccc1Cl)N1CCN(c2ccc3nnc(-c4ccccc4)n3n2)CC1 | . | ? | /
O=C(Nc1ccccc1Cc1ccccc1)c1ccccc1NS(=O)(=O)c1ccc(Cl)s1 | / | 2.5µM | .
Cc1cncc(C(=O)O)[n+]1[O-] | . | . | /
SMILES | HTT cytoprotect | HTT aggregate | ERK EGF inh
COc1cccc(C2CC(C(F)(F)F)n3ncc(C(=O)NCc4ccco4)c3N2)c1 (configuration not stated) | .[0.074 µM] | 2.8µM | /
C[C@@]1(CCOCc2ccccc2)NC(=O)NC1=O | .[10 µM] | / | /
O=C(CN1CCN(Cc2ccccc2F)C1=O)NCc1ccco1 | . | 0.13µM | /
Cc1ccc2nc(-c3ccncc3)c(Nc3ccccc3)n2c1 | .[10 µM] | . | .
N[C@@H](C(=O)O)[C@@H]1C[C@H]1C(=O)O | .[1.9 µM] | / | /
CC(C)c1cccc2c([Si](C)(C)C)c3c(nc12)-c1cccc(=O)n1C3 | . | / | ?
CCc1ccccc1NC(=O)c1noc(C(C)C)c1[N+](=O)[O-] | . | 7.1µM | .
Cc1occc1C(=O)Nc1cccnc1 | .[0.074 µM] | 22µM | /
O=C(CCN1C(=O)c2ccccc2C1=O)N(CCO)Cc1ccccc1 | . | . | /
CC1(C)SC2[C@@H](N=CN3CCCCCC3)C(=O)N2[C@H]1C(=O)O (some centres not stated) | . | . | /
Cc1cnc(CNc2ncncc2-c2ccc3c(c2)OCO3)cn1 | . | / | /
Cc1ccc(C(=O)N[C@H](C(=O)Nc2cc(Cl)cc(Cl)c2)C(C)C)cc1 | .[10 µM] | . | .
Cc1ccc(-n2cc(C(=O)c3cc(Cl)ccc3O)cc(C#N)c2=O)cc1 | .[10 µM] | 12.6µM | .
CCN(CC)C(=O)c1ccc(S(=O)(=O)NCc2cccnc2)cc1 | .[10 µM] | 11µM | /
CCOC(=O)c1ccc(N2C(=O)C=CC2=O)cc1 | . | 22µM | /
CC(C)(C)OC(=O)N1CCC[C@H]1C(O)(c1ccccc1)c1ccccc1 | . | / | .
CC(=O)NCCNc1nc(-c2ccccc2C(F)(F)F)nc2ccccc12 | . | / | .
Cc1ccccc1-c1cc(N2CCNCC2)ncn1 | . | / | /
O=C(NCc1ccco1)c1ccccc1NS(=O)(=O)c1cccs1 | .[0.074 µM] | . | /
CS/C(N)=C(C#N)/C(C#N)=C(\N)SC | . | / | /
CCCCN(CCCC)S(=O)(=O)c1ccc(C(=O)Nc2nnc(CSC)o2)cc1 | . | ? | /
COC(=O)[C@@H]1C(O)[C@@H](C(=O)OC)[C@H](C)N(C)[C@@H]1C (some centres not stated) | .[10 µM] | / | /
OC(CNCCc1ccc(C(F)(F)F)cc1)COc1ccc2ccccc2c1 (configuration not stated) | .[10 µM] | ? | 35µM
COc1cc2c(cc1OC)C(c1ccc(-c3cc(Cl)ccc3Cl)o1)=NCC2 | .[10 µM] | . | ?
Cc1nnc2n1N=CC=C(C(C)(C)C)S2 | . | . | /
SMILES | HTT cytoprotect | HTT aggregate | ERK EGF inh
CCCCC/C=C\C/C=C\CCCCCCCCCC(=O)NC(C)C(=O)O (configuration not stated) | / | / | .
COc1ccc(CNc2oc(-c3ccccc3)nc2C#N)cc1 | . | . | /
Cc1occc1C(=O)Nc1ccc(S(=O)(=O)N2CCCC2)cc1 | .[0.074 µM] | 4µM | /
CCCN(CCC)S(=O)(=O)c1ccc(C(=O)Nc2nnc(-c3cccc(OC)c3)o2)cc1 | / | 10µM | .
COc1ccc(-n2cc(-c3ccc(OC(F)F)cc3)[n+]3c2CCCCC3)cc1 | .[10 µM] | 15.8µM | .
CCC1=C2CC[C@H]3C(=O)N(CC)C(=O)[C@H]3[C@H]2[C@@]2(C)C(=O)N(CC(=O)OC)C(=O)N2C1=O | . | / | ?
CCCOc1cc(C)c(S(=O)(=O)n2ccc(C)n2)cc1C | . | 13µM | /
COc1ccc(CCNc2ncnc3sccc23)cc1OC | .[10 µM] | 1µM | .
COc1cccc2c1C(=O)c1c(O)c3c(c(O)c1C2=O)C[C@@](O)(C(=O)CO)C[C@@H]3O[C@@H]1C[C@H](N)[C@H](O)[C@H](C)O1 | . | / | ?
COc1ccc(-c2nc3cnc(N4CCNCC4)nc3n(C3CC3)c2=O)cc1 | . | / | .
O=C1NC(=O)C(c2ccccc2[N+](=O)[O-])=C1Nc1ccc(O)c(Cl)c1 | 12.6µM! | / | .
Cc1[nH]n(-c2ccccc2)c(=O)c1/C=N/NC(=O)c1cccc([N+](=O)[O-])c1 | .[10 µM] | 5.6µM | /
Cc1sc2nc(C3CC3)nc(SCC(=O)N3CCCc4ccccc43)c2c1C | .[10 µM] | . | .
CCOC(=O)N/N=C1/C[C@@H](O)[C@@H](O)[C@@H]2[C@@H]3C(=O)N([C@@H](C)c4ccccc4)C(=O)[C@H]3CC[C@@H]12 | .[10 µM] | / | /
NC(=O)C1CCN(C2=C(NS(=O)(=O)c3ccccc3)C(=O)c3ccccc3C2=O)CC1 | .[10 µM] | .[9.22 µM] | ?
Cc1cccc(N2CCN(C(=S)c3ccccc3)CC2)c1 | . | . | .
Cc1ccc(NC(=O)c2ccccc2NS(=O)(=O)c2ccc(Cl)s2)cc1 | .[10 µM] | 3.2µM | .
O=C1[C@H]2[C@H]3[C@H](O)[C@H](O)C/C(=N/OCc4ccccc4)[C@@H]3CC[C@@H]2C(=O)N1C[C@@H]1CCCO1 | .[10 µM] | / | /
